Results on 32 compounds are retold here after PubChem BioAssay (Tox21).

The structures appear in SMILES notation. Records with an inconclusive call do not appear. The source made the active and inactive calls. The call rests on the fitted dose curve; in most records, active means well fitted curve in the direction sought with a large enough effect in the repeat runs; inconclusive means weak or mixed curves; inactive means no such curve, though single readings can be large; an effect the other way counts as inactive or inconclusive.
Further: nearly all actives have a fitted effect of over 55% in size.
On the % scale 0 is the no-effect control and ±100 the full control effect.

For one experiment, the target named is Aromatase (Homo sapiens) (UniProt P11511). Kind of experiment: qHTS assay to identify aromatase inhibitors (AID 743083). Further: potency means the concentration at half of the fitted maximal effect. To be noted: MCF-7 aro ERE, testosterone-driven ERE luciferase, 24 h; series mostly up to 70.3 µM; activity, negative = inhibition: at the top concentration.
Sequence of Aromatase (Homo sapiens) (P11511 whole entry, looked up): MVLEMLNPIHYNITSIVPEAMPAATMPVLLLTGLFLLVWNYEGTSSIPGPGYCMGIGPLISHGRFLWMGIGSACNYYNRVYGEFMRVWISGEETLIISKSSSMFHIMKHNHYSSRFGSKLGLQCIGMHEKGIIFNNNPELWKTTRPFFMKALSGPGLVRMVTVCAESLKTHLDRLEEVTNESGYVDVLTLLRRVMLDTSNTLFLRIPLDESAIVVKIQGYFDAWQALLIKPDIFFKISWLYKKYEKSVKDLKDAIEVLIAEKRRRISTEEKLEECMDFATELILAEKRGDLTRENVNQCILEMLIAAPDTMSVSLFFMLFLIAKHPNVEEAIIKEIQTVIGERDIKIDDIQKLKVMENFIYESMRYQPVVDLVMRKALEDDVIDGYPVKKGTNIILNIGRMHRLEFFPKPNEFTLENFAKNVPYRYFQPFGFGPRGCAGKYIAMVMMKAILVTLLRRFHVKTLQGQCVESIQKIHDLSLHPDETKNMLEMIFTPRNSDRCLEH
In the case of `O=c1c(O)c(O)c1=O`, the “activity, negative = inhibition” value is 7.46% (inactive).
Same read-out and setting: for `CN(C)c1ccncc1` the value was 13.1% (inactive).
The same measure, in the same setting: for `CCC(C)SSC(C)CC` (stereo unspecified) the value was 6.09% (inactive).
Still for that read-out and setting: in the case of `CCOCCOCCOC(C)=O` it was 8.84% [at 95 µM] (inactive).
`CN(C)CCc1c[nH]c2ccc(CS(=O)(=O)N3CCCC3)cc12`: the “activity, negative = inhibition” value is -1.16% (inactive).
For `CC(C)(O)c1ccc(C(C)(C)O)cc1`, the “activity, negative = inhibition” value is 11.1% (inactive).
For `CCCCOCCCC`, the “activity, negative = inhibition” value is -6.03% (inactive).
`C=CCOC(=O)CCCCCCCC`: the “activity, negative = inhibition” value is 11.3% [at 95 µM] (inactive).
Same read-out and setting: for `CCCCCCC(=O)c1ccccc1` the value was 20.4% (inactive); for `C/C(Cl)=C/CCl`, 11.8% [at 95 µM] (inactive).
On the same count and under the same terms, for `CC(=O)OC1CCC(C(C)(C)C)CC1` (stereo unspecified) the value was 8.9% (inactive); for `CCOC(=O)c1ccc(N(C)C)cc1`, 62% (inactive); for `Cc1cc(C)c(C)c(C)c1`, 8.86% (inactive).
Still for that read-out and setting: for `C[C@@H]1CC[C@@]2(OC1)O[C@H]1C[C@H]3[C@@H]4CC[C@H]5C[C@@H](O)CC[C@]5(C)[C@H]4CC(=O)[C@]3(C)[C@H]1[C@@H]2C` the value was -3.9% [at 32.5 µM] (inactive); for `CCCCCC(CC)OC(=O)CCCOc1ccc(Cl)cc1Cl` (stereo unspecified), -4.41% (inactive); for `COc1ccc2cc(CCC(C)=O)ccc2c1`, 98.5% [at 32.5 µM] (inactive).
For `CC(=O)Nc1ccc(S(=O)(=O)Nc2cc(C)on2)cc1`, the “activity, negative = inhibition” value was -2.33% (inactive).
Still for that read-out and setting: for `CCCCCCCCCCCCCCCCN(C)C` the value was 3.06% [at 8.47 µM] (inactive); for `C/C=C/C(=O)CCCC`, 5.93% (inactive); for `N=C(N)N1CCc2ccccc2C1`, 2.79% (inactive).
Regarding `CCN(CC)CC`, the “activity, negative = inhibition” value is 7.33% [at 95 µM] (inactive).
Regarding `Cc1ccc2cccnc2c1`, the “activity, negative = inhibition” value was -1.68% (inactive).
On the same count and under the same terms, in the case of `C=CC(=O)OCCOCCOCC` it was -17% (inactive); in that of `c1coc(Cn2cccc2)c1`, -0.67% (inactive); in that of `O=C(O)/C=C(\CC(=O)O)C(=O)O`, 7.05% (inactive).
Same read-out and setting: in the case of `CC(C)(C)C(=O)NCCCC(=O)O` it was -0.41% (inactive); in that of `Cc1ccc(Br)cc1`, -1.12% (inactive); in that of `COC(=O)N/N=C/c1c[n+]([O-])c2ccccc2[n+]1[O-]`, 3.82% (inactive).
Turning to `COc1cc(OC)cc(OC)c1`, the “activity, negative = inhibition” value is -2.96% (inactive).
For `Cc1ccc(O)c(C(=O)c2ccccc2)c1`, the Potency was 55 µM (active).
With `CC(CN1CC(=O)NC(=O)C1)N1CC(=O)NC(=O)C1` (stereo unspecified), the “activity, negative = inhibition” value was 30.5% (inactive).
The same measure, in the same setting: in the case of `Cc1ccc(NC(N)=O)cc1` it was 12% [at 95 µM] (inactive).

Test system in another experiment: not listed separately
In words: qHTS assay to identify aromatase inhibitors - cell viability counter screen (AID 743084).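 Further: cells stimulated with testosterone during compound exposure.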 To be noted: MCF-7 aro ERE viability, CellTiter-Fluor, 24 h; series mostly up to 70.3 µM; activity change, negative = cytotoxicity: at the top concentration.
For the compound `O=c1c(O)c(O)c1=O`, the “activity change, negative = cytotoxicity” value was 12.7% (inactive).
Consider `CN(C)c1ccncc1`, for which the “activity change, negative = cytotoxicity” value is 11.8% (inactive).
Still for that read-out and setting: in the case of `CCC(C)SSC(C)CC` (stereo unspecified) it was 4.51% (inactive); in that of `CCOCCOCCOC(C)=O`, 15.2% [at 95 µM] (inactive).
As to `CN(C)CCc1c[nH]c2ccc(CS(=O)(=O)N3CCCC3)cc12`, the “activity change, negative = cytotoxicity” value was 0.691% (inactive).
Take `CC(C)(O)c1ccc(C(C)(C)O)cc1`: the “activity change, negative = cytotoxicity” value was 13% (inactive).
Turning to `CCCCOCCCC`, the “activity change, negative = cytotoxicity” value was -2.24% (inactive).
Same read-out and setting: in the case of `C=CCOC(=O)CCCCCCCC` it was -2.04% [at 95 µM] (inactive); in that of `CCCCCCC(=O)c1ccccc1`, 3.95% (inactive); in that of `C/C(Cl)=C/CCl`, 19.2% [at 95 µM] (inactive).
With `CC(=O)OC1CCC(C(C)(C)C)CC1` (stereo unspecified), the “activity change, negative = cytotoxicity” value was -5.18% (inactive).
On the same count and under the same terms, for `CCOC(=O)c1ccc(N(C)C)cc1` the value was 1.62% (inactive); for `Cc1cc(C)c(C)c(C)c1`, -0.137% (inactive).
Still for that read-out and setting: for `C[C@@H]1CC[C@@]2(OC1)O[C@H]1C[C@H]3[C@@H]4CC[C@H]5C[C@@H](O)CC[C@]5(C)[C@H]4CC(=O)[C@]3(C)[C@H]1[C@@H]2C` the value was 7.12% [at 32.5 µM] (inactive); for `CCCCCC(CC)OC(=O)CCCOc1ccc(Cl)cc1Cl` (stereo unspecified), -5% (inactive); for `COc1ccc2cc(CCC(C)=O)ccc2c1`, 16.2% [at 32.5 µM] (inactive).
On the same count and under the same terms, in the case of `CC(=O)Nc1ccc(S(=O)(=O)Nc2cc(C)on2)cc1` it was 0.814% (inactive).
As to `CCCCCCCCCCCCCCCCN(C)C`, the activity change, negative = cytotoxicity is 0.21% [at 8.47 µM] (inactive).
On the same count and under the same terms, for `C/C=C/C(=O)CCCC` the value was 12.5% (inactive); for `N=C(N)N1CCc2ccccc2C1`, 5.66% (inactive); for `CCN(CC)CC`, 4.46% [at 95 µM] (inactive).
On the same count and under the same terms, for `Cc1ccc2cccnc2c1` the value was -5.27% (inactive); for `c1coc(Cn2cccc2)c1`, 10.5% (inactive); for `O=C(O)/C=C(\CC(=O)O)C(=O)O`, 1.14% (inactive).
On the same count and under the same terms, in the case of `CC(C)(C)C(=O)NCCCC(=O)O` it was 15.5% (inactive); in that of `Cc1ccc(Br)cc1`, 0.757% (inactive).
As to `COC(=O)N/N=C/c1c[n+]([O-])c2ccccc2[n+]1[O-]`, the “activity change, negative = cytotoxicity” value is -9.7% (inactive).
Same read-out and setting: in the case of `COc1cc(OC)cc(OC)c1` it was 13.6% (inactive).
Same read-out and setting: for `Cc1ccc(NC(N)=O)cc1` the value was 23% [at 95 µM] (inactive).
